Source: PubChem BioAssay (NCI)
About 79,000 compounds went through this panel and 15% of them were active in at least one assay; those are over-represented in the sample as a whole. Active and inactive are the calls of the source. Rule as the data show it: active = growth inhibition above about 70%; inactive = the rest.

Experiment: NCI Yeast Anticancer Drug Screen. Data for the rad52 strain (AID 147);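 also: 0% = growth of vehicle-treated control cultures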
Details: S. cerevisiae rad52 mutant growth inhibition; at 33.0 µM; active compounds read high
How it was run: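 DNA repair-defective yeast; compound exposure; growth scored against vehicle controls.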

Compound	growth inhibition
CCN(CC)CC[n+]1ccc2c(C)c3[nH]c4ccc(O)cc4c3c(C)c2c1	87% (active)
O=[n+]1c2ccc(Cl)cc2n([O-])c2ccc(Cl)cc21	44% (inactive)
CCOP(=O)(OCC)C(Cc1ccccc1)N=C(c1ccccc1)c1ccccc1 (stereo not drawn)	91% (active)
CC[C@@]1(O)C(=O)OCc2c1cc1n(c2=O)Cc2cc3c(N)cccc3nc2-1	82% (active)
COC1C=COC2(C)Oc3c(C)c(O)c4c(c3C2=O)/C(=N/C2CCC(O)OC2C)C=C(NC(=O)/C(C)=C\C(=O)C2CC2C(O)C(C)C(O)C(C)C(OC(C)=O)C1C)C4=O (stereo not drawn)	17% (inactive)
COc1cc2c(c(OC)c1OC)-c1c(cc3c(c1OC)OCO3)CC(C)C(C)(O)C2OC(=O)c1ccccc1 (stereo not drawn)	-22% (inactive)
O=c1ssc2ncccc12	95% (active)
O=C1C2C(C(=O)N1c1ccc(OCc3ccccc3)cc1)C1c3ccccc3C2C2CCCCN21 (stereo not drawn)	12% (inactive)
COc1ccc(-c2cn(-c3ccc(I)cc3)c3ncnc(N)c23)cc1	-7% (inactive)
CCOC(=O)C(NC(=O)c1ccccc1)(N1CCN(c2cc3c(cc2F)c(=O)c(C(=O)O)cn3C2CC2)CC1)C(F)(F)F (stereo not drawn)	35% (inactive)
C/C(=N\O)C1CC2C=C(C#N)C1N(Cc1ccccc1)C2 (stereo not drawn)	1% (inactive)
CC/C(=C(\c1ccccc1)c1ccc(OCCN(C)C)cc1)c1ccccc1	98% (active)
COc1ccccc1N=NC(C(=O)c1ccccc1)C(=O)c1ccccc1	97% (active)
CC(O)C(O)C(O)C(/C=N\Nc1ccccc1)=N/Nc1ccccc1 (stereo not drawn)	69% (inactive)
COc1ccc(/C=C2\SC(=S)N(/C=C/c3nc4ccccc4[nH]c3=O)C2=O)cc1OC	61% (inactive)
N#CN=Nc1cc(Cl)c(N=NC#N)cc1Cl	2% (inactive)
Cc1ccc(S(=O)(=O)Oc2cc(Cl)c(Cl)cc2Cl)cc1	-5% (inactive)
c1ccc2c(c1)Oc1cccc3cccc-2c13	38% (inactive)
O=C(c1ccc(Cl)cc1Cl)C(Cl)Cl	74% (active)
CC(C)C1=CCC2C(=C1)CCC1C(C)(C(=O)O)CCCC21C (stereo not drawn) (tested in a mixture with another compound)	41% (inactive)

Compound	growth inhibition
COc1cc(/C=C2\CCc3ccccc3C2=O)cc(OC)c1OC	18% (inactive)
CC(=O)[O][Bi]([c]1ccccc1)[c]1ccccc1	91% (active)
S=C(N/N=C/c1ccccn1)Nc1ccc(Cl)cc1	15% (inactive)
COc1cc(CC2CC(c3ccc4c(c3)OCO4)OC2=O)cc(OC)c1OC (stereo not drawn)	3% (inactive)
CNC1C(OC2C(OC3C(O)C(O)C(N=C(N)N)C(O)C3N=C(N)N)OC(C)C2(O)CO)OC(CO)C(O)C1O (stereo not drawn)	28% (inactive)
NNC(=O)CCc1ccc2ccc3ccccc3c2c1	13% (inactive)
Oc1ccc2ccccc2c1C(c1ccc(Cl)cc1)c1c(O)ccc2ccccc12	51% (inactive)
CCCCN(CCCC)CCSc1ccc(Cl)cc1	16% (inactive)
CCC(C)COC(=O)c1ccc(N=Cc2ccc(C=Nc3ccc(C(=O)OCC(C)CC)cc3)cc2)cc1 (stereo not drawn)	4% (inactive)
CC1(C)C(=O)OC(n2cc(F)c(=O)[nH]c2=O)C1=O (stereo not drawn)	-8% (inactive)
O=[N+]([O-])CC(SCc1ccccc1)c1ccc2c(c1)OCO2 (stereo not drawn)	99% (active)
COc1cc2c(cc1[N+](=O)[O-])C(=O)C(Br)(Br)CCC2	99% (active)
OCC1OC(OCC(O)C(O)C(O)C(/C=N/Nc2ccccc2)=N/Nc2ccccc2)C(O)C(O)C1O (stereo not drawn)	18% (inactive)
COc1ccc(N=C2C(=O)Nc3ccc(Br)cc32)cc1	23% (inactive)
Cn1c(=O)c2ccccc2c2ccccc21	88% (active)
CC[n+]1ccc2c(C)c3[nH]c4ccc(O)cc4c3c(C)c2c1	90% (active)
CC(=O)ON1C(=O)c2cccc3cccc(c23)C1=O	97% (active)
COc1ccc2ccc3ccccc3c2c1C=O	0% (inactive)
OC1CCCc2c1cc1ccc3cccc4ccc2c1c34 (stereo not drawn)	96% (active)

Same assay, conditions: S. cerevisiae rad52 mutant growth inhibition; at 100.0 µM; active compounds read high

Compound	growth inhibition
CCN(CC)CC[n+]1ccc2c(C)c3[nH]c4ccc(O)cc4c3c(C)c2c1	95% (active)
O=[n+]1c2ccc(Cl)cc2n([O-])c2ccc(Cl)cc21	57% (inactive)
CCOP(=O)(OCC)C(Cc1ccccc1)N=C(c1ccccc1)c1ccccc1 (stereo not drawn)	98% (active)
CC[C@@]1(O)C(=O)OCc2c1cc1n(c2=O)Cc2cc3c(N)cccc3nc2-1	75% (active)
COC1C=COC2(C)Oc3c(C)c(O)c4c(c3C2=O)/C(=N/C2CCC(O)OC2C)C=C(NC(=O)/C(C)=C\C(=O)C2CC2C(O)C(C)C(O)C(C)C(OC(C)=O)C1C)C4=O (stereo not drawn)	92% (active)
COc1cc2c(c(OC)c1OC)-c1c(cc3c(c1OC)OCO3)CC(C)C(C)(O)C2OC(=O)c1ccccc1 (stereo not drawn)	47% (inactive)
O=c1ssc2ncccc12	99% (active)
O=C1C2C(C(=O)N1c1ccc(OCc3ccccc3)cc1)C1c3ccccc3C2C2CCCCN21 (stereo not drawn)	79% (active)
COc1ccc(-c2cn(-c3ccc(I)cc3)c3ncnc(N)c23)cc1	-8% (inactive)
CCOC(=O)C(NC(=O)c1ccccc1)(N1CCN(c2cc3c(cc2F)c(=O)c(C(=O)O)cn3C2CC2)CC1)C(F)(F)F (stereo not drawn)	75% (active)
C/C(=N\O)C1CC2C=C(C#N)C1N(Cc1ccccc1)C2 (stereo not drawn)	8% (inactive)
CC/C(=C(\c1ccccc1)c1ccc(OCCN(C)C)cc1)c1ccccc1	98% (active)
COc1ccccc1N=NC(C(=O)c1ccccc1)C(=O)c1ccccc1	97% (active)
CC(O)C(O)C(O)C(/C=N\Nc1ccccc1)=N/Nc1ccccc1 (stereo not drawn)	98% (active)
COc1ccc(/C=C2\SC(=S)N(/C=C/c3nc4ccccc4[nH]c3=O)C2=O)cc1OC	86% (active)
N#CN=Nc1cc(Cl)c(N=NC#N)cc1Cl	68% (inactive)
Cc1ccc(S(=O)(=O)Oc2cc(Cl)c(Cl)cc2Cl)cc1	17% (inactive)
c1ccc2c(c1)Oc1cccc3cccc-2c13	58% (inactive)
O=C(c1ccc(Cl)cc1Cl)C(Cl)Cl	98% (active)
CC(C)C1=CCC2C(=C1)CCC1C(C)(C(=O)O)CCCC21C (stereo not drawn) (tested in a mixture with another compound)	94% (active)

Compound	growth inhibition
COc1cc(/C=C2\CCc3ccccc3C2=O)cc(OC)c1OC	70% (active)
CC(=O)[O][Bi]([c]1ccccc1)[c]1ccccc1	94% (active)
S=C(N/N=C/c1ccccn1)Nc1ccc(Cl)cc1	59% (inactive)
COc1cc(CC2CC(c3ccc4c(c3)OCO4)OC2=O)cc(OC)c1OC (stereo not drawn)	7% (inactive)
CNC1C(OC2C(OC3C(O)C(O)C(N=C(N)N)C(O)C3N=C(N)N)OC(C)C2(O)CO)OC(CO)C(O)C1O (stereo not drawn)	-7% (inactive)
NNC(=O)CCc1ccc2ccc3ccccc3c2c1	52% (inactive)
Oc1ccc2ccccc2c1C(c1ccc(Cl)cc1)c1c(O)ccc2ccccc12	84% (active)
CCCCN(CCCC)CCSc1ccc(Cl)cc1	95% (active)
CCC(C)COC(=O)c1ccc(N=Cc2ccc(C=Nc3ccc(C(=O)OCC(C)CC)cc3)cc2)cc1 (stereo not drawn)	13% (inactive)
CC1(C)C(=O)OC(n2cc(F)c(=O)[nH]c2=O)C1=O (stereo not drawn)	26% (inactive)
O=[N+]([O-])CC(SCc1ccccc1)c1ccc2c(c1)OCO2 (stereo not drawn)	97% (active)
COc1cc2c(cc1[N+](=O)[O-])C(=O)C(Br)(Br)CCC2	94% (active)
OCC1OC(OCC(O)C(O)C(O)C(/C=N/Nc2ccccc2)=N/Nc2ccccc2)C(O)C(O)C1O (stereo not drawn)	45% (inactive)
COc1ccc(N=C2C(=O)Nc3ccc(Br)cc32)cc1	17% (inactive)
Cn1c(=O)c2ccccc2c2ccccc21	96% (active)
CC[n+]1ccc2c(C)c3[nH]c4ccc(O)cc4c3c(C)c2c1	92% (active)
CC(=O)ON1C(=O)c2cccc3cccc(c23)C1=O	98% (active)
COc1ccc2ccc3ccccc3c2c1C=O	63% (inactive)
OC1CCCc2c1cc1ccc3cccc4ccc2c1c34 (stereo not drawn)	91% (active)
